This passage reports binding signal results from paper PMC8384837, “Expanding the binding specificity for RNA recognition by a PUF domain”.

Test in all cases: yeast three-hybrid, YBZ-1, SC-Leu-His + 0.5 mM 3-AT, 4 days
Common to all, as to settings: tags: N-Gal4 AD-HA kept; label: inside an RPR1-promoter hybrid RNA with tandem MS2 sites; ssRNA

In one assay the target is PUM1 PUF domain R4-HWP (Homo sapiens, UniProt Q14671 828-1176, N971H;H972W;Q975P). In outline: (§1)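 Sequencing with Illumina followed PCR amplification of the repeat regions from transformants grown four days on SC-Leu (input) or SC-Leu-His + 0.5 mM 3-AT (selection). The transformants were strain YBZ-1 with a LexA–MS2 coat fusion and a HIS3 reporter, carrying Pumilio-1 PUF domain libraries and matching RNA elements. The interaction score is the log change in variant frequency from input to selection, computed in log2 with a pseudocount of 1 for absent variants.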

The target in a further assay is PUM1 PUF domain R5-GRV (Homo sapiens, UniProt Q14671 828-1176, C1007G;Q1011V). In a few lines:
as §1

The target in another assay is PUM1 PUF domain R4-GPT (Homo sapiens, UniProt Q14671 828-1176, N971G;H972P;Q975T). In a few lines:
as §1

In the next assay the target is PUM1 PUF domain R5-HLE (Homo sapiens, UniProt Q14671 828-1176, C1007H;R1008L;Q1011E). In outline: as §1
The next assay deals with T1, PUM1 PUF domain R6-WYG (Homo sapiens, UniProt Q14671 828-1176, N1043W;Q1047G).
T1 sequence: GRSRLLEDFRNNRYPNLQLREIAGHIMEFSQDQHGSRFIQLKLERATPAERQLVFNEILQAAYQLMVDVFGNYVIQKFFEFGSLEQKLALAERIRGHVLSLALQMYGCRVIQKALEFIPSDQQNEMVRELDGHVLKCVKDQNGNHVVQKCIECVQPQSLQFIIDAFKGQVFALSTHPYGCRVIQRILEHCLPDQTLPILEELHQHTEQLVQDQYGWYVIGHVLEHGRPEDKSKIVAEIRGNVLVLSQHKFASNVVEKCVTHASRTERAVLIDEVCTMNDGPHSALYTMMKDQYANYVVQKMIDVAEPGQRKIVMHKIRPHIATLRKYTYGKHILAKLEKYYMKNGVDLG
In outline: as §1

In the next assay the target is PUM1 PUF domain R2-GWD (Homo sapiens, UniProt Q14671 828-1176, N899G;Y900W;Q903D). In outline:
as §1

The target of another assay is PUM1 PUF domain R3-LYG (Homo sapiens, UniProt Q14671 828-1176, C935L;R936Y;Q939G). In outline: as §1
The target in another assay is PUM1 PUF domain R8-KHS (Homo sapiens, UniProt Q14671 828-1176, N1122K;Y1123H;Q1126S). In outline:
as §1

For another assay, the target named is PUM1 PUF domain R3-LWC (Homo sapiens, UniProt Q14671 828-1176, C935L;R936W;Q939C). In a few lines:
as §1

The next assay addresses PUM1 PUF domain R3-RSC (Homo sapiens, UniProt Q14671 828-1176, C935R;R936S;Q939C). In a few lines:
as §1

For another assay, the target named is PUM1 PUF domain R4-MPG (Homo sapiens, UniProt Q14671 828-1176, N971M;H972P;Q975G). In outline:
as §1

The next assay deals with PUM1 PUF domain R1-KPL (Homo sapiens, UniProt Q14671 828-1176, S863K;R864P;Q867L). In a few lines: as §1
A further assay has as its target PUM1 PUF domain R1-RPC (Homo sapiens, UniProt Q14671 828-1176, S863R;R864P;Q867C). In outline: as §1
In another assay the target is PUM1 PUF domain R1-TSR (Homo sapiens, UniProt Q14671 828-1176, S863T;R864S;Q867R). In outline:
as §1

For a further assay, the target named is PUM1 PUF domain R1-QLD (Homo sapiens, UniProt Q14671 828-1176, S863Q;R864L;Q867D). In outline:
as §1

A further assay deals with PUM1 PUF domain R2-DRQ (Homo sapiens, UniProt Q14671 828-1176, N899D;Y900R). In a few lines: as §1
Another assay concerns the target PUM1 PUF domain R5-RSI (Homo sapiens, UniProt Q14671 828-1176, C1007R;R1008S;Q1011I). In a few lines:
as §1

A further assay concerns the target PUM1 PUF domain R3-GPE (Homo sapiens, UniProt Q14671 828-1176, C935G;R936P;Q939E). In outline:
as §1

For a further assay, the target named is PUM1 PUF domain R3-MSN (Homo sapiens, UniProt Q14671 828-1176, C935M;R936S;Q939N). In outline: as §1
The next assay deals with PUM1 PUF domain R7-VVK (Homo sapiens, UniProt Q14671 828-1176, S1079V;N1080V;E1083K). In outline:
as §1

In the case of “GGCUAGAACUAGUGGAUCCCCCGGCGCCCGGCGGCUCGAGCCCGGGUAAGUGUAAAUAGUCUGCAUGCCGCCGGGCGCCAUGCCUGCAGGUCGACUCUAGAAAACAUG”, the binding signal with PUM1 PUF domain R4-HWP is 5.47 log2 enrichment (interaction score); with PUM1 PUF domain R5-GRV, 2.75 log2 enrichment (interaction score); with PUM1 PUF domain R4-GPT, 2.42 log2 enrichment (interaction score); with PUM1 PUF domain R5-HLE it was 1.15 log2 enrichment (interaction score); with PUM1 PUF domain R6-WYG it was 3.19 log2 enrichment (interaction score); with PUM1 PUF domain R2-GWD, 1.77 log2 enrichment (interaction score). Besides, the binding signal in the assay with PUM1 PUF domain R3-LYG is 2.65 log2 enrichment (interaction score); with PUM1 PUF domain R8-KHS, 4.58 log2 enrichment (interaction score).

Consider “GGCUAGAACUAGUGGAUCCCCCGGCGCCCGGCGGCUCGAGCCCGGGUAAGUGUAAUUAGUCUGCAUGCCGCCGGGCGCCAUGCCUGCAGGUCGACUCUAGAAAACAUG”, for which the binding signal with PUM1 PUF domain R3-LWC is 2.16 log2 enrichment (interaction score); in the assay with PUM1 PUF domain R3-LYG, 4.62 log2 enrichment (interaction score); in the assay with PUM1 PUF domain R3-RSC it was 3.04 log2 enrichment (interaction score).

Consider “GGCUAGAACUAGUGGAUCCCCCGGCGCCCGGCGGCUCGAGCCCGGGUAAGUGUACAUAGUCUGCAUGCCGCCGGGCGCCAUGCCUGCAGGUCGACUCUAGAAAACAUG”, for which, in the assay with PUM1 PUF domain R4-MPG, the binding signal is 2.9 log2 enrichment (interaction score).

Turning to “GGCUAGAACUAGUGGAUCCCCCGGCGCCCGGCGGCUCGAGCCCGGGUAAGUGUAAAUUGUCUGCAUGCCGCCGGGCGCCAUGCCUGCAGGUCGACUCUAGAAAACAUG”, the binding signal with PUM1 PUF domain R1-KPL is 3.37 log2 enrichment (interaction score); with PUM1 PUF domain R1-RPC, 1.56 log2 enrichment (interaction score); in the assay with PUM1 PUF domain R1-TSR, 0.81 log2 enrichment (interaction score); with PUM1 PUF domain R1-QLD, 4.86 log2 enrichment (interaction score).

Take “GGCUAGAACUAGUGGAUCCCCCGGCGCCCGGCGGCUCGAGCCCGGGUAAGUGUAAAGAGUCUGCAUGCCGCCGGGCGCCAUGCCUGCAGGUCGACUCUAGAAAACAUG”: in the assay with PUM1 PUF domain R2-GWD, the binding signal is 10.1 log2 enrichment (interaction score).

Regarding “GGCUAGAACUAGUGGAUCCCCCGGCGCCCGGCGGCUCGAGCCCGGGUAAGUGUAAAUCGUCUGCAUGCCGCCGGGCGCCAUGCCUGCAGGUCGACUCUAGAAAACAUG”, the binding signal is 2.58 log2 enrichment (interaction score) in the assay with PUM1 PUF domain R1-KPL, 2.57 log2 enrichment (interaction score) with PUM1 PUF domain R1-RPC and 2.68 log2 enrichment (interaction score) in the assay with PUM1 PUF domain R1-TSR.

“GGCUAGAACUAGUGGAUCCCCCGGCGCCCGGCGGCUCGAGCCCGGGUAAGUGUGAAUAGUCUGCAUGCCGCCGGGCGCCAUGCCUGCAGGUCGACUCUAGAAAACAUG”: the binding signal with PUM1 PUF domain R5-GRV was 2.53 log2 enrichment (interaction score).

In the case of “GGCUAGAACUAGUGGAUCCCCCGGCGCCCGGCGGCUCGAGCCCGGGUAAGUGUAAAAAGUCUGCAUGCCGCCGGGCGCCAUGCCUGCAGGUCGACUCUAGAAAACAUG”, the results for the binding signal in the assay with PUM1 PUF domain R2-DRQ and with PUM1 PUF domain R2-GWD were 2.96 log2 enrichment (interaction score) and 3.74 log2 enrichment (interaction score), respectively.

As for “GGCUAGAACUAGUGGAUCCCCCGGCGCCCGGCGGCUCGAGCCCGGGUAAGUGUUAAUAGUCUGCAUGCCGCCGGGCGCCAUGCCUGCAGGUCGACUCUAGAAAACAUG”, the values for the binding signal in the assay with PUM1 PUF domain R5-GRV, with PUM1 PUF domain R5-HLE and in the assay with PUM1 PUF domain R5-RSI were 3.07 log2 enrichment (interaction score), 2.54 log2 enrichment (interaction score) and 3 log2 enrichment (interaction score), respectively.

As to “GGCUAGAACUAGUGGAUCCCCCGGCGCCCGGCGGCUCGAGCCCGGGUAAGUGUAAGUAGUCUGCAUGCCGCCGGGCGCCAUGCCUGCAGGUCGACUCUAGAAAACAUG”, the binding signal was 3.65 log2 enrichment (interaction score) in the assay with PUM1 PUF domain R3-LWC, 5.98 log2 enrichment (interaction score) in the assay with PUM1 PUF domain R3-GPE, 6.19 log2 enrichment (interaction score) with PUM1 PUF domain R3-LYG and 2.68 log2 enrichment (interaction score) in the assay with PUM1 PUF domain R3-MSN.

“GGCUAGAACUAGUGGAUCCCCCGGCGCCCGGCGGCUCGAGCCCGGGUAAGUGUAUAUAGUCUGCAUGCCGCCGGGCGCCAUGCCUGCAGGUCGACUCUAGAAAACAUG”: the binding signal with PUM1 PUF domain R4-HWP is 4.4 log2 enrichment (interaction score); in the assay with PUM1 PUF domain R4-GPT, 2.14 log2 enrichment (interaction score); with PUM1 PUF domain R4-MPG, 2.39 log2 enrichment (interaction score).

Turning to “GGCUAGAACUAGUGGAUCCCCCGGCGCCCGGCGGCUCGAGCCCGGGUAAGUUUAAAUAGUCUGCAUGCCGCCGGGCGCCAUGCCUGCAGGUCGACUCUAGAAAACAUG”, the binding signal with PUM1 PUF domain R7-VVK was 3.27 log2 enrichment (interaction score).

With “GGCUAGAACUAGUGGAUCCCCCGGCGCCCGGCGGCUCGAGCCCGGGUAAGUGUCAAUAGUCUGCAUGCCGCCGGGCGCCAUGCCUGCAGGUCGACUCUAGAAAACAUG”, the binding signal with PUM1 PUF domain R5-HLE was 0.68 log2 enrichment (interaction score); in the assay with PUM1 PUF domain R5-RSI, 2.24 log2 enrichment (interaction score).
